Reference: PubChem BioAssay (EPA / NIEHS)
Results filed as inconclusive are left out. Activity calls are given as the source filed them. The calls were made as follows: active = hit-call score of the fitted dose curve at least 0.9, where 1 is the maximum; inconclusive = response in the unintended direction; inactive = score below 0.9.

molecular target: guinea pig Sigma Receptor, Non-selective Binding, SIGMAR1 (gene 100135589) (UniProt Q60492); assay: NVS_OR_gSIGMA_NonSelective: NovaScreen (NVS) Nuclear Receptor Binding Assay for guinea pig Sigma Receptor, Non-selective Binding (AID 2283367)
Sequence (Q60492 whole entry, looked up): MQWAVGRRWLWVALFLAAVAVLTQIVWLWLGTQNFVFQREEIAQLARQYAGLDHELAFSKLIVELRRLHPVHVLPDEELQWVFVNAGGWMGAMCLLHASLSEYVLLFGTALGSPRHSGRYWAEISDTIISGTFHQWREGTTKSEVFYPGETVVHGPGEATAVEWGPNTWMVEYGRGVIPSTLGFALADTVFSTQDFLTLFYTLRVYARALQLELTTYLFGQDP
Method in brief: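 Test chemicals were screened in duplicate at 25 uM, then in concentration series if active, against radioligand binding to guinea pig brain membranes; filtration and scintillation counting at 1 h measured remaining bound ligand.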

Compound | outcome | AC50
CCCCCCC(=O)OCC | inactive | 
CN1CCN(Cc2cc(-c3ccc4[nH]c(=O)oc4c3)co2)[C@@H](c2ccc(F)cc2)C1 |  | 5.66 µM (active)
Cc1cccc([N+](=O)[O-])c1C | inactive | 
Oc1ccc2c(c1)OC[C@@H](N1CCC(O)(c3ccc(F)cc3)CC1)[C@H]2O | inactive | 
NC(=O)Cn1c(=O)cc(CCN2CCN(c3nccc4sccc34)CC2)c2ccc(F)cc21 |  | 2.1 µM (active)
Cc1ccc(C(C)C)c(O)c1 | inactive | 
FC(F)(F)C(F)(F)C(F)(F)C(F)(F)C(F)(F)C(F)(F)CCI |  | 3.3 µM (active)
CCOc1ccc2c(c1)C(C)=CC(C)(C)N2 |  | 16.4 µM (active)
Cc1ccccc1Cl |  | 15.7 µM (active)
Cc1nc(-c2ccc3c(c2)CCN(CCC2CCC(NC(=O)/C=C/c4ccc(F)cc4)CC2)CC3)no1 (stereo not drawn) |  | 1.03 µM (active)
CNC(=O)[C@H]1O[C@@H](n2cnc3c(NCc4cc(Cl)ccc4OCc4cc(C)no4)ncnc32)[C@H](O)[C@@H]1N |  | 9.75 µM (active)
Cc1oc(-c2ccccc2)nc1CCOc1cccc2c1ccn2CCC(=O)O |  | 11 µM (active)
Oc1ccc2ccccc2c1N=Nc1ccccc1 | inactive | 
CC(C)(C)c1cc(O)c(C(C)(C)C)cc1O |  | 5.75 µM (active)
Cc1nc(C)nc(N2C[C@@H](C)N(c3ccnc([C@@H](C)O)n3)[C@@H](C)C2)n1 |  | 3.21 µM (active)

molecular target: human Adenosine Transporter (Adot), SLC29A1 (gene 2030) (UniProt Q99808); assay: NVS_TR_hAdoT: NovaScreen (NVS) Transporter Assay for human Adenosine Transporter (Adot) (AID 2283368)
Sequence (Q99808 whole entry, looked up): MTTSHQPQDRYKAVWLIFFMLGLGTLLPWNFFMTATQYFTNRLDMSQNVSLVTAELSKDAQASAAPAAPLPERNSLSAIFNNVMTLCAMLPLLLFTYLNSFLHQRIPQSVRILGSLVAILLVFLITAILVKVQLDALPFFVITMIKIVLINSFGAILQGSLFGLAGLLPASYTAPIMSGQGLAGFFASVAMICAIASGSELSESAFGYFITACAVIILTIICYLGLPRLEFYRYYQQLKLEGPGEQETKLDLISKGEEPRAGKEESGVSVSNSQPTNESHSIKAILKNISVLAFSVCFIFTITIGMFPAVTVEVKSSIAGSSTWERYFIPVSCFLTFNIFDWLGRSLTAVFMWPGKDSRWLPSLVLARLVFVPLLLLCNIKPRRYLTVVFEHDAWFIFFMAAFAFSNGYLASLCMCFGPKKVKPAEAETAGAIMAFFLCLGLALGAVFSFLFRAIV
Method in brief: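 Binding displacement on U937 extracted protein, read 1 h post-dose by filtration and scintillation counting. Primary duplicate test at 25 uM, then singleton concentration series with 50 uM top; DMSO baseline.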

Compound | AC50 | outcome
CCCCC(CC)COC(=O)CC(C(=O)OCC(CC)CCCC)S(=O)(=O)O (stereo not drawn) | 19.1 µM (active) | 
Nc1nc(N)c2nc(CNc3ccc(C(=O)N[C@@H](CCC(=O)O)C(=O)O)cc3)cnc2n1 |  | inactive
C[C@]12C=CC(=O)C=C1CC[C@@H]1[C@@H]2C(=O)C[C@@]2(C)[C@H]1CC[C@]2(O)C(=O)CO | 14.1 µM (active) | 
c1cc(-c2ccncc2)ccn1 |  | inactive

test system: guinea pig Dopamine Transporter (DAT), gene 100714898; assay: NVS_TR_gDAT: NovaScreen (NVS) Transporter Assay for guinea pig Dopamine Transporter (DAT) (AID 2283369);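 also: active compounds lower bound radioligand signal relative to DMSO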
Method in brief: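 Primary pass: duplicate wells at 25 uM, threshold e.g. 30% inhibition. Follow-up: singleton concentration-response, highest 50 uM. Radioligand binding on guinea pig striatal membranes, 2 h, filtration scintillation detection.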

Compound | AC50 | outcome
CN1CCN(Cc2cc(-c3ccc4[nH]c(=O)oc4c3)co2)[C@@H](c2ccc(F)cc2)C1 | 5.69 µM (active) | 
COc1ccc(S(=O)(=O)N2C(=O)[C@@](c3ccccc3OC)(N3C[C@H](O)C[C@H]3C(=O)N(C)C)c3cc(Cl)ccc32)c(OC)c1 | 25 µM (active) | 
CCCCC(CC)COC(=O)CC(C(=O)OCC(CC)CCCC)S(=O)(=O)O (stereo not drawn) | 20.6 µM (active) | 
CCc1c(C(=O)NN2CCCCC2)nn(-c2ccc(Cl)cc2Cl)c1-c1ccc(Br)cc1 |  | inactive
Cc1ccc(C(C)C)c(O)c1 |  | inactive
Cc1c(C(=O)O)c(O)cc2c1C(=O)c1c(O)c([C@@H]3O[C@H](CO)[C@@H](O)[C@H](O)[C@H]3O)c(O)c(O)c1C2=O |  | inactive
CC=Cc1ccc(O)c(OC)c1 | 16.6 µM (active) | 
Nc1ccc(S(=O)(=O)c2ccc(N)cc2)cc1 | 25 µM (active) | 
CCOC(=O)CCC(=O)OCC | 6.93 µM (active) | 
